Reference: PubChem BioAssay AID1730 (National Center for Advancing Translational Sciences (NCATS), 2009)
Inconclusive results are not listed. A number with no mark means an inactive call. Calls of active or inactive are those of the source. The call rests on the fitted dose curve; in most records, active means well fitted inhibition curve with a large enough effect; inconclusive means small, poorly fitted or top-dose-only effect; inactive means no such curve, though single readings can be large or run the other way.

Assay: Counterscreen Assay for Inhibitors of the ERK Signaling Pathway using a Homogeneous Screening Assay
Details: AlphaScreen bead counterscreen in cell lysate, 5 h; series mostly up to 45.6 µM; activity change, negative = inhibition: at the top concentration
Method in brief: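 Counter-screen for AlphaScreen artefacts: biotinylated rabbit IgG bridges streptavidin donor and protein-A acceptor beads. Lysates came from HEK293 cells given compound (up to 46 uM, 30 min, 37C) then vasopressin 25 nM, 5 min. Hill-derived AC50s; controls DMSO and 25 nM IgG.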

Compound	activity change, negative = inhibition	Potency
Cc1cccc(CNc2ncnc3ccc(-c4cccc(NS(C)(=O)=O)c4)cc23)c1	-11.9%	
COc1cc2ncnc(NCc3cccc(Cl)c3)c2cc1OC	-22.8%	
O=C1c2ccc(O)c(O)c2C(=O)c2c(O)ccc(O)c21		4.47 µM (active)
Cc1sc2ncnc(Sc3nnnn3-c3ccc(Cl)cc3)c2c1C	-12.9%	
CCOC(=O)Cc1csc(NC(=O)CSc2ncnc3c2cnn3-c2ccc(OC)cc2)n1	-15.9% [at 57.5 µM]	
C/C(=N\Nc1nnc(-c2ccccc2)c(-c2ccccc2)n1)c1cccc([N+](=O)[O-])c1	-10%	
CCN(C1CCCCC1)S(=O)(=O)c1ccc(S(=O)(=O)NCc2ccncc2)cc1	9.89% [at 57.5 µM]	
CCCCOc1cc(CC2CNC(=O)N2)ccc1OC (stereo not given)		inactive
Cc1ccc(Nc2ncnc3sc(C)c(C)c23)cc1C	-15.2%	
Fc1cccc(Nc2ncnc3sc4c(c23)CCC4)c1	-7.2%	
c1ccc(Nc2ncnc3sc4c(c23)CCC4)cc1	-12.1%	
Fc1ccc(Nc2ncnc3sc4c(c23)CCC4)cc1F	-2.34%	
Cn1c(=O)cc(Nc2ccccc2)c2c(=O)n(-c3ccccc3)c(=O)n(-c3ccccc3)c21	-33.4%	
C=C[C@]1(C)CC(=O)[C@@]2(O)[C@@]3(C)C(O)CCC(C)(C)C3C(O)C(OC(C)=O)[C@@]2(C)O1 (stereo not given in full)	-10.3%	
COc1ccc(C2=Nn3c(nnc3-c3ccccc3OC)SC2)cc1OC	7.65% [at 57.5 µM]	
CS(=O)(=O)CCNCc1nc(-c2ccc3ncnc(Nc4ccc(OCc5cccc(F)c5)c(Cl)c4)c3c2)cs1	-9.75%	
c1ccc(Nc2ncnc3ccc(-c4cccnc4)cc23)cc1	-11.4%	
COc1ccc(C(=O)c2ccc(Cl)c([N+](=O)[O-])c2)cc1	-22.8%	
CCOC(=O)c1ccc(NC(=O)c2ccc(C)c(S(=O)(=O)N3CCOCC3)c2)cc1	-20.2% [at 57.5 µM]	
Cc1ccc(Nc2ncnc3sc(C)c(C)c23)cc1	-17.7%	
Cc1nc2ccccc2nc(=O)c1NNc1ccccc1	-26.2%	
COc1ccc(CC(=O)Nc2cccc(-c3nnc(-c4cccc(C)c4)o3)c2)cc1OC	9.16% [at 57.5 µM]	
COc1cc(C2CC(=O)c3c([nH]c(C(=O)OCCOC(C)C)c3C)C2)cc(OC)c1OC (stereo not given)	4.07% [at 57.5 µM]	
CCCN1C(=O)/C(=C2/C=Cc3ccccc3N2CC)SC1=S		3.55 µM (active)
Cc1noc(NS(=O)(=O)c2ccc(NC(=O)COc3ccc(Cl)cc3Cl)cc2)c1C	-16% [at 57.5 µM]	
